In PubChem BioAssay (NCI) one finds growth data, which are given here for 17 compounds.

What all share (assay): NCI-60 one-dose screen, 48 h (100 = growth as untreated, 0 = no growth, -100 = all killed)
Common to all, as to settings: 10 µM unless noted

Assay [1] has as its system NCI-H23 lung.
Assay [2] deals with NCI-H226 lung.
The subject of assay [3] is HOP-62 NSCLC.
Assay [4] relates to NCI-H460 lung.
Assay [5] deals with HOP-92 NSCLC.
Assay [6] has as its system NCI-H522 lung.
Assay [7] relates to A549/ATCC NSCLC.
Assay [8] deals with 786-0 renal.
The test system of assay [9] is COLO 205 colon.
Assay [10] has as its system NCI-H322M lung.

“And” between values parts separate entries of the source, which are not always exact repeats. Equal values may be shown once. About 83,000 compounds went through this panel and 20% of them were active in at least one assay; those are over-represented in the sample as a whole.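 In brief: 96-well plates, 48 h treatment, single concentration, percent growth endpoint.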 The source made the active and inactive calls. The calls were made as follows: active = growth percent below 10; inactive = the rest.

As to `CCC(O)c1ccccc1` (stereo unspecified), the growth in [1] is 112% (inactive) and 113% (inactive); in assay [2], 96.1% (inactive) and 109% (inactive); in assay [3] it was 87.2% (inactive) and 109% (inactive); in assay [4] it was 106% (inactive) and 104% (inactive); in [5], 117% (inactive) and 91.6% (inactive); in assay [6] it was 101% (inactive) and 86.4% (inactive). For the same compound, the growth is 104% (inactive) and 99.4% (inactive) in assay [7]; 94.6% (inactive) and 106% (inactive) in [8]; 128% (inactive) and 111% (inactive) in assay [9].

On to `CC(=O)Nc1ccc2cc3ccc(NC(C)=O)cc3nc2c1`, for which the growth was 74.2% (inactive) and 75% (inactive) in [1]; 71% (inactive) and 69.8% (inactive) in assay [2]; 70.9% (inactive) and 67% (inactive) in [3]; 93.6% (inactive) and 106% (inactive) in [4]; 60.6% (inactive) in [5]; 74.3% (inactive) and 77.7% (inactive) in assay [6]. Besides, the growth in [7] is 107% (inactive) and 115% (inactive); in assay [8], 63.9% (inactive) and 52.1% (inactive); in assay [9], 93.7% (inactive) and 91.4% (inactive).

For the compound `O=C(O)C1(C(=O)O)CCC1.[NH2-].[NH2-].[Pt+2]`, the growth is 104% (inactive) and 87.6% (inactive) in assay [1]; 99% (inactive) and 98.5% (inactive) in assay [2]; 98.2% (inactive) and 105% (inactive) in [3]; 116% (inactive) and 92.4% (inactive) in assay [4]; 70.1% (inactive) in assay [5]; 98.3% (inactive) and 76.1% (inactive) in [6]. Also, the growth in assay [7] is 99.3% (inactive) and 97.5% (inactive); in assay [8] it was 101% (inactive) and 98.7% (inactive); in assay [9], 106% (inactive) and 115% (inactive).

On to `O=C(Nc1ccc(Br)cc1)c1cc(Br)ccc1O`, for which the growth in [1] is 0.675% (active) and -16.7% (active); in [2] it was 18.2% (inactive) and -33.2% (active); in assay [10] it was -15.9% (active) and 1.23% (active); in assay [4], 2.62% (active) and 3.86% (active); in assay [5], -23% (active) and -12% (active); in assay [7] it was 14.8% (inactive) and 14.7% (inactive). The growth in assay [8] was 0.723% (active) and 2.62% (active); in assay [9], 92.9% (inactive) and -42.3% (active).

On to `COc1ccc(S(=O)(=O)N2CCOCC2)cc1NC(=O)c1[nH]c(C)c2c1CCCCC2=O`, for which the growth in assay [1] was 104% (inactive) and 59% (inactive); in assay [2], 104% (inactive) and 62% (inactive); in [3], 109% (inactive) and 33.8% (inactive); in assay [4], 103% (inactive) and 75.9% (inactive); in [5], 111% (inactive) and 27% (inactive); in assay [6] it was 100% (inactive) and 40.9% (inactive). Moreover, the growth is 97.2% (inactive) and 61.7% (inactive) in assay [7]; 107% (inactive) and 93.4% (inactive) in assay [8]; 113% (inactive) and 34.8% (inactive) in assay [9].

In the case of `Nc1ccc2ccc(N)cc2c1`, the growth is 69.7% (inactive) in assay [1]; 95.7% (inactive) in assay [2]; 69.1% (inactive) in [10]; 101% (inactive) in assay [5]; 82.5% (inactive) in [7]; 94.3% (inactive) in assay [8]. The growth in [9] is 89.6% (inactive).

In the case of `O=C1C2=C(C(=O)c3ccccc31)C(O)(S(=O)(=O)O)C(O)(S(=O)(=O)O)C1N=CC=CC21` (stereo unspecified), the growth in [1] is 31.8% (inactive) and 20.8% (inactive); in assay [2], 57% (inactive) and 68.1% (inactive); in assay [10], 44.8% (inactive) and 16.8% (inactive); in [4] it was 12.2% (inactive) and 4.17% (active); in [5] it was -2.69% (active); in assay [6], 24.8% (inactive) and -11.8% (active). Moreover, the growth was 35.8% (inactive) and 22.1% (inactive) in assay [7]; 32.7% (inactive) and 20.3% (inactive) in [8]; 50.3% (inactive) in [9].

Turning to `CNC(=O)c1ccc(C)c(-n2c(C)cc(OCc3ccc(F)cc3F)c(Br)c2=O)c1`, the growth in [1] is 66% (inactive) and 74.1% (inactive); in assay [2], 67.2% (inactive) and 64.6% (inactive); in assay [3], 69.8% (inactive) and 89% (inactive); in assay [4] it was 80.3% (inactive) and 97.2% (inactive); in assay [5] it was 64.3% (inactive) and 90.9% (inactive); in assay [6] it was 52.3% (inactive) and 47.1% (inactive). Also, the growth is 63.4% (inactive) and 63.2% (inactive) in assay [7]; 85.9% (inactive) and 84.2% (inactive) in assay [8]; 61% (inactive) and 91.8% (inactive) in [9].

With `CCOc1ccc2nc3cc(N)ccc3c(N)c2c1`, the growth in assay [1] is 46.3% (inactive) and 40.5% (inactive); in assay [2] it was 20.2% (inactive) and 44.6% (inactive); in [4], 29.3% (inactive) and 61.9% (inactive); in [5], 58.3% (inactive); in [6], 0.893% (active) and 10.4% (inactive); in [7], 77.6% (inactive) and 77.2% (inactive). Further, the growth in assay [8] is 24.2% (inactive) and 13.8% (inactive); in assay [9], 71.1% (inactive) and 75.9% (inactive).

Consider `CCN(CC)CCCC(C)Nc1ccnc2cc(Oc3ccccc3)ccc12` (stereo unspecified), for which the growth is 99.7% (inactive) and 112% (inactive) in assay [2]; 84.7% (inactive) and 105% (inactive) in [10]; 68.9% (inactive) and 83.2% (inactive) in assay [3]; 69.7% (inactive) and 96.5% (inactive) in assay [4]; -6.39% (active) and 60.3% (inactive) in assay [5]; 55.9% (inactive) in assay [6]. In addition, the growth in assay [7] was 58.7% (inactive) and 86.6% (inactive); in [8], 64.3% (inactive) and 84.6% (inactive); in [9], 47.6% (inactive) and 60.2% (inactive).

For the compound `CCN(CC)CCCC(CNc1ccnc2cc(Cl)ccc12)c1ccc(Cl)cc1` (stereo unspecified), the growth was 4.19% (active) and 25.2% (inactive) in [2]; -33.5% (active) and 46.5% (inactive) in assay [10]; 4.57% (active) and 88.8% (inactive) in assay [3]; 24.3% (inactive) and -63.6% (active) in assay [4]; -51.5% (active) and -68.6% (active) in [5]; -49.4% (active) and -59.6% (active) in assay [6]. For the same compound, the growth in assay [7] was 4.3% (active) and 61.4% (inactive); in [8], -83.4% (active) and -97.3% (active); in assay [9], -61.9% (active) and -85.6% (active).

Take `Cn1c(SSc2ccc(-c3cccnc3)n2C)ccc1-c1cccnc1`: the growth is 108% (inactive) and 105% (inactive) in assay [2]; 106% (inactive) and 95.5% (inactive) in [10]; 117% (inactive) and 118% (inactive) in assay [3]; 101% (inactive) and 65.9% (inactive) in assay [4]; 79% (inactive) and 101% (inactive) in assay [5]; 62% (inactive) and 81.9% (inactive) in assay [6]. In addition, the growth in assay [7] is 103% (inactive); in assay [8], 120% (inactive) and 112% (inactive); in assay [9], 116% (inactive) and 102% (inactive).

On to `Cn1c(=O)c2[nH]c(CCCCCCCCc3nc4ccccc4[nH]3)nc2n(C)c1=O`, for which the growth in assay [1] was 47.4% (inactive) and 55.2% (inactive); in assay [2], 58.1% (inactive) and 66.3% (inactive); in assay [3], 57% (inactive) and 49.2% (inactive); in [5], 60.4% (inactive); in assay [6], 72.8% (inactive); in [7], 67.4% (inactive) and 70.1% (inactive). The growth in assay [8] is 73.1% (inactive) and 75.1% (inactive); in [9], 88% (inactive) and 99.6% (inactive).

`COc1cc2nc(N3CCC[C@@H](NC(=O)C4COc5ccccc5O4)C3)nc(N)c2cc1OC` (stereo partly specified): the growth is 102% (inactive) and 99.7% (inactive) in assay [2]; 96.1% (inactive) and 102% (inactive) in assay [10]; 107% (inactive) and 102% (inactive) in assay [3]; 105% (inactive) and 107% (inactive) in assay [4]; 87% (inactive) and 83% (inactive) in [5]; 96.4% (inactive) and 93.9% (inactive) in assay [6]. The growth was 95.7% (inactive) and 93.9% (inactive) in assay [7]; 97.4% (inactive) and 96.9% (inactive) in assay [8]; 108% (inactive) and 107% (inactive) in [9].

For `Cc1ccc(NCSc2ccc(Cl)cc2)cc1`, the growth in assay [1] is 80.7% (inactive) and 93.2% (inactive); in assay [2], 63.5% (inactive) and 103% (inactive); in assay [4], 82.7% (inactive) and 93.8% (inactive); in assay [5], 63% (inactive); in assay [7] it was 62% (inactive) and 63.7% (inactive); in [8], 39.1% (inactive) and 53.7% (inactive). The growth in assay [9] is 81.6% (inactive) and 93.1% (inactive).

In the case of `OCc1ccccn1`, the growth is 102% (inactive) in [2]; 105% (inactive) in assay [10]; 115% (inactive) in assay [3]; 105% (inactive) in assay [4]; 108% (inactive) in [5]; 94.9% (inactive) in assay [6]. Further, the growth in assay [7] is 102% (inactive); in [8] it was 104% (inactive); in assay [9], 127% (inactive).

As to `CCOc1ccc2cc(-c3nn(CC4CCNCC4)c4ncnc(N)c34)ccc2c1`, the growth in assay [2] is 67.5% (inactive) and 52.5% (inactive); in [10], 91.6% (inactive) and 75.4% (inactive); in [3] it was 83.2% (inactive) and 64.9% (inactive); in [4] it was 96.7% (inactive) and 49.7% (inactive); in assay [5], 72.5% (inactive) and 26.5% (inactive); in assay [6], 86.5% (inactive) and 81.4% (inactive). In addition, the growth in [7] is 85% (inactive) and 59% (inactive); in assay [8], 91.4% (inactive) and 36% (inactive); in assay [9], 93% (inactive) and 15.3% (inactive).
